The values below come from PubChem BioAssay.

Values without a mark were called inactive. Calls of active or inactive are those of the source.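 Rule for the calls: active = inhibition above the hit cutoff set in the earlier primary screen (cut at about 27% in these data); inactive = the rest.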

By inhibition is commonly meant the relative decrease from the control value, in per cent.

For the assay, the target named is Protein phosphatase methylesterase 1 (Homo sapiens) (UniProt Q9Y570). As to the kind of experiment: human PME-1 methylesterase inhibition confirmation – biochemical, fluorescence polarization, FP-Rh probe, triplicate (AID 2171).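 Note: 0% = enzyme with DMSO and 100% = wells lacking PME-1.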 The following applies: recombinant PME-1, FP-Rh probe fluorescence polarization; at 5.9 µM; active compounds read high. On the technique in general: Fluorescence polarisation rises when a labelled molecule tumbles more slowly, as on binding a larger partner.
Protein phosphatase methylesterase 1 (Homo sapiens), sequence (Q9Y570 whole entry, looked up): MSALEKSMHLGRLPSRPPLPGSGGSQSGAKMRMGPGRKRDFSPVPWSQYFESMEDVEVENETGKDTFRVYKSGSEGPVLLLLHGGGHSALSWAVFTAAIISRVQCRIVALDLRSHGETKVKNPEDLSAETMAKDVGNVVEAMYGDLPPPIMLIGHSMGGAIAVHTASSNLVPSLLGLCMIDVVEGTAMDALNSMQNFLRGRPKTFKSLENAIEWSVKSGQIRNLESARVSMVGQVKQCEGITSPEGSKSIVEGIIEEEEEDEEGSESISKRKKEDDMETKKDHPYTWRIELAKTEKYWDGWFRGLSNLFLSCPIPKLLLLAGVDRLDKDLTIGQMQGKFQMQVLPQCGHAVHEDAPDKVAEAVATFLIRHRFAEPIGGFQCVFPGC
As to `COc1cccc(NC(=O)Nc2nnc(N3CCCCC3C)s2)c1` (stereo not given), the inhibition was 50.6% (active).

For `N#CC1=C(N)C(C#N)(C#N)C(c2ccncc2)C2CN(C(=O)OCc3ccccc3)CC=C12` (stereo not given), the inhibition is 28.3% (active). Then `Cc1nn(-c2ccccc2)c2ncc(C(=O)c3cc(Cl)ccc3O)cc12`, with -5.34%; and `Oc1ccc(/C=N/Nc2ccnc3cc(Cl)ccc23)c(O)c1O`, with 51.8% (active).

As for `Brc1csc(/C=N/Nc2nc3ccccc3s2)c1`, the inhibition was 45.3% (active). The same measure for `CC(C)c1ccc2c(c1)C1(NN=C(c3ccccc3)S1)C(=O)N2` (stereo not given): 33.9% (active); for `CC1=NC(=O)C(N=Nc2cccc(O)c2)N1c1ccccc1` (stereo not given): 24.1%. Consider `COC(=O)c1ccccc1C(=O)c1ccc2c(c1)NC(=O)CO2`, for which the inhibition is 7.04%. Consider `N#Cc1c(N)n(CCOC(=O)c2cccc([N+](=O)[O-])c2)c2nc3ccccc3nc12`, for which the inhibition was 19.5%.

For `Cc1cccc(NC(=O)CN2C(=O)S/C(=C\c3ccc(O)c([N+](=O)[O-])c3)C2=O)c1`, the inhibition is 24.7%. The same measure for `O=c1[nH]n2c(=O)c3c([nH]c2c1N=Nc1cccc(C(F)(F)F)c1)CCCC3`: 60.6% (active); for `Cc1ccc(C)c(-n2c3nc(=O)[nH]c(=O)c-3cc3cc([N+](=O)[O-])ccc32)c1`: 24.5%.

`Cc1cc(C(C#N)c2ccc(Cl)cc2)c(Cl)cc1NC(=O)c1cc(I)cc(I)c1O` (stereo not given): the inhibition is 47.6% (active). `CCN(CC)S(=O)(=O)c1ccc(C)c(NC(=O)COC(=O)c2ccc(C)c(S(=O)(=O)N3CCOCC3)c2)c1`: the inhibition is 49.7% (active). Then `Cc1ccsc1/C=N/n1c(-c2cc(-c3ccccc3)n[nH]2)n[nH]c1=S`, with 22%.
